Screens (PubChem BioAssay)
This is a sample that favours compounds with a hit; in the whole collection about 8.7% have one here.
G9a block: blocks human histone lysine methyltransferase G9a; Q96KQ7; hit rate 8.8% among 350,000; Potency, µM (titrated, usually from 102 µM), for inactives: top-dose activity, negative = inhibition, usual class: inhibitors; G9a H3K9 monomethylation, AlphaScreen, 2 h; also: % is scaled to controls: 0 for no effect and ±100 for the full control effect; nearly all actives have a fitted effect of over 75% in size
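Enzyme 20 nM + cpd, 15 min RT; add b-H3K9 pep 500 nM / SAM 20 uM; 2 h RT; anti-H3K9me1 Ab 0.5 ug/mL + SA donor / anti-rabbit acceptor beads 20 ug/mL each, 10 min; AlphaScreen read.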
HP1b binding inh: blocks HP1-beta chromodomain binding to methylated histone tails; P83916; AlphaScreen HP1-beta / biotin-H3K9me3 peptide binding; Potency, µM (doses to about 114 µM), for inactives: at the highest dose activity change, negative = inhibition, usual class: inhibitors; hit rate 0.56% among 390,000; also: nearly all actives have a fitted effect of over 70% in size
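Compound inhibition of the preformed complex between 50 nM HP1-beta and 50 nM biotinylated H3K9me3 peptide was read by AlphaScreen. Buffer was PBS pH 7.4 with 0.01% Tween-20. Incubations ran 30 min at room temperature, with 10 ug/mL donor/acceptor beads.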
BAZ2B inh: inhibitors of human BAZ2B bromodomain; Q9UIF8; AlphaScreen BAZ2B-H3K14Ac peptide displacement; hit rate 4.4% among 360,000; Potency, µM (series often up to 114 µM), for inactives: at the highest dose activity change, negative = inhibition, actives largely listed as inhibitors; AID 504333; also: % is scaled to controls: 0 for no effect and ±100 for the full control effect; nearly all actives have a fitted effect of over 60% in size
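In this displacement format the biotinylated H3(5-23) peptide acetylated at Lys14 serves as ligand at 50 nM, with BAZ2B at 50 nM in PBS pH 7.4 containing 0.01% Tween-20. Donor and acceptor beads are 10 ug/mL final.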
Sfp inh: inhibitors of Bacillus subtilis Sfp phosphopantetheinyl transferase; hit rate 3.5% among 310,000; Biochemical Sfp PPTase activity, qHTS; Q9F4F7; AID 1490; Potency, µM, without a hit: largest response in the series, negative = inhibition, most hits filed as inhibitors;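 also: the enzyme is Sfp with the accession as filed and its product quenches rhodamine fluorescence; 0% = enzyme reaction without inhibitor and -100% = no enzyme wells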
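Compounds were incubated with enzyme (final 15 nM) for 15 min at room temperature before substrate addition started the reaction. Fluorescence at 525 nm excitation, 598 nm emission was recorded immediately and after 30 minutes.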
ALOX12 inh: inhibitors of human 12S-lipoxygenase ALOX12. AID 1671190. hit rate 1.1% among 580,000. purified 12hLO, xylenol orange hydroperoxide absorbance. Potency, µM (series often up to 108 µM), inactives show at the top dose activity change, negative = inhibition, usual class: inhibitors; also: % is scaled to controls: 0 for no effect and ±100 for the full control effect
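Purified human 12hLO (150 nM final) in 25 mM Hepes, 0.01% Triton X-100, pH 7.0 was preincubated 15 min at room temperature with compound. Then 40 uM arachidonic acid was added, 30 min. Hydroperoxide was read by Fe-XO absorbance ratio 573/405 nm.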
JMJD2A Tudor: inhibitors of human JMJD2A Tudor domain | O75164 | AlphaScreen JMJD2A-Tudor / H3K4me3 peptide binding | Potency, µM (highest dose often 114 µM), without a hit: top-dose activity change, negative = inhibition, most hits filed as inhibitors | hit rate 4.4% among 390,000; also: % is scaled to controls: 0 for no effect and ±100 for the full control effect; nearly all actives have a fitted effect of over 50% in size
* marks the source's active call; other numbers are inactive results; ? = inconclusive; nt = not tested or not shown; ! = not active in a repeat; [ ] = another dose, or the depositor's remark. Calls follow the shape of the dose curve; as a rule, active = well fitted curve in the direction sought with a large enough effect; inconclusive = small, poorly fitted or top-dose-only effect, or another doubt; inactive = no such curve, though single readings can be large; an effect the other way counts as inactive or inconclusive. Potency is read from the fitted curve at half-maximal effect.

SMILES	G9a block	HP1b binding inh	BAZ2B inh	Sfp inh	ALOX12 inh	JMJD2A Tudor
Fc1cccc(NC(=S)NNc2ccccc2)c1	50µM*	?	40µM*	2%	?	56µM*
Cc1cc(SCc2ccccc2C)nc(=O)[nH]1	16%[0.501 µM]	43%	-21%	6%	21%	9%
CC(=O)C(=Nc1ccc(Cl)cc1Cl)NNc1cccc(Cl)c1	?	?	14µM*	3%	-56%	56µM*
CC(C)c1ccccc1OCCCN1CCCC1	40µM*	?	?	-3%	?	32µM*
CCN(CC)C(=O)CSc1nc2c(sc(=S)n2-c2ccccc2)c(=O)n1Cc1ccco1	40µM*	-31%	56µM*	40µM*	?	-28%
COc1cccc2cc(-c3nn4c(C(C)C)nnc4s3)oc12	nt	nt	nt	nt	-31%	nt
COCCCN1C(=O)C(O)=C(C(=O)c2ccco2)C1c1ccccc1 (stereo not drawn)	10%[12.7 µM]	11%	?	9%	?	50µM*
Cc1cccc(CSc2ncccc2C(=O)O)c1	11µM*	42%	-28%	?	?	50µM*
CC(=NCCCn1ccnc1)C1=C(O)c2ccccc2C1=O	4%[59 µM]	22%	45µM*	-2%	20%	-33%
CCCn1c(SCC#N)nc2c(c1=O)C1(CCCC1)Cc1ccccc1-2	?	44%	3%	-5%	-22%	3%
CC1(C)CC(=O)C2=C(C1)N(c1ccccc1)C(=O)C(C(=O)OCc1ccccc1)C2 (stereo not drawn)	nt	33%	nt	nt	14%	-8%
COc1ccc(Cl)cc1NC(=O)c1c(NCc2sccc2C)sc2c1CCCC2	2.8µM*	?	45µM*	nt	?	50µM*
O=c1c2cc(F)ccc2[nH]c(=S)n1CCCN1CCOCC1	50µM*	26%	-10%	4%	-1%	-30%
Cn1cnc(Sc2ncnc3nc[nH]c23)c1[N+](=O)[O-]	nt	?	?	40µM*	7%	6.3µM*
Cc1ccc(C(=O)N2CCC3(CC2)NC(=O)N(c2cccc(F)c2)N3)s1	nt	nt	nt	nt	-70%	nt
O=C(OCCOCCO)c1ccccc1Nc1cccc(C(F)(F)F)c1	4%[5.15 µM]	nt	nt	20%	nt	nt
CN(C)CCOC(c1ccc(Cl)cc1)c1ccccn1 (stereo not drawn)	45µM*!	71%	-2%	18%	19%	-6%
CN1CCc2nc3sc(C(=O)c4ccc(Cl)cc4)c(N)c3cc2C1	nt	nt	nt	nt	35µM*	nt
CN(c1ccccc1)S(=O)(=O)c1cccc(NC(=O)Cn2cnc3c2c(=O)n(C)c(=O)n3C)c1	?	14%	9%	12%	-20%	-3%
Cc1cccc(C)c1OCCCN1CCOCC1	35µM*	-1%	-23%	-9%	nt	-15%
Cc1ccc(NC(=O)c2ccc3c(c2)N(C)C2CCCN2C3=O)cc1 (stereo not drawn)	nt	nt	nt	nt	6%	nt
Cc1ccc(C(=O)Nc2ccc3c(c2)OCCO3)cc1	-8%	30%	-7%	13%	0%	-5%
O=C(COC(=O)c1cc([N+](=O)[O-])ccc1N1CCOCC1)Nc1c(Cl)cccc1C(F)(F)F	71%	20%	-8%	0%	242%	-6%
Cc1ccc(C(=O)c2oc3ccc(Cl)cc3c2NC(=O)CN2CCN(C)CC2)cc1	79µM*	-9%[57 µM]	25µM*	-28%	0%	?
COc1ccc(OC)c(CNc2ncc(-c3cccc([N+](=O)[O-])c3)n2C)c1	28µM*	14µM*	50µM*	?	-26%	45µM*
SMILES	G9a block	HP1b binding inh	BAZ2B inh	Sfp inh	ALOX12 inh	JMJD2A Tudor
O=[N+]([O-])c1ccc(/C=N/n2c(C3CCCCC3)n[nH]c2=S)cc1	?	-1%	-30%	-8%	1%	89µM*
Cc1ccc(-n2nc3n(c2=O)CCN(C(=O)c2cccc(Cl)c2)C3)cc1	nt	nt	nt	nt	48%	nt
CC1CCCN(CC(O)COc2ccc(Cl)cc2)C1 (stereo not drawn)	9%[2.33 µM]	7%	1%	-6%	?	-5%
CCOC(=O)COc1cc(O)cc2oc(-c3ccccc3)cc(=O)c12	nt	nt	nt	nt	5%	nt
COc1cc(OC)c(C2Nc3cccc4cccc(c34)N2)c(OC)c1	28µM*	?	35µM*	-17%	?	50µM*
CCc1cccc(C)c1Nc1c(-c2ccc(N(C)C)cc2)nc2cnccn12	18µM*	?	16µM*	nt	-2%	40µM*
O=C(NC1CCCCC1)/C(=N\O)c1ccccn1	50µM*	-1%	-31%	-8%	-15%	?
COc1ccc(/C=N/Nc2cc(C)nc3ccc(OC)cc23)c(OC)c1	45µM*	-15%	-36%	50µM*	?	?
O=C(O)c1ccccc1C(=O)NCc1ccc(F)cc1	-28%	10%	4%	1%	2%	-9%
COc1ccc2[nH]c(C)c(CCN(Cc3cccs3)C(=S)Nc3cccc(F)c3)c2c1	?	-19%	?	40µM*	nt	?
CN(C)/C=C(\C#N)S(=O)(=O)c1ccccc1	-6%	30%	-25%	27%	-1%	-16%
CN(C)Cc1cc(C(C)(C)C)c(O)c(C(C)(C)C)c1	50µM*	-11%	-9%	5%	0%	-18%[11.4 µM]
Cc1ccc(NC(=O)CC(NCC2CCCO2)C(=O)O)cc1C (stereo not drawn)	2.2µM*	12%	-30%	-18%	1%	-13%
c1ccc(-c2nc(CSc3nnnn3C3CCCCC3)co2)cc1	nt	nt	nt	nt	1%	nt
CN(C(=S)NC(=O)Cc1ccccc1)c1ccccc1	nt	21%	-10%	18µM*	?	-6%[57.1 µM]
CN(CC(=O)Nc1ccc(N2CCOCC2)cc1)C(=O)CCNC(=O)c1ccccc1Cl	45µM*	10%	-1%	nt	-8%	-3%
Cc1ccc(-n2c(C)cc(/C=N/NC(N)=S)c2C)cc1	?	-20%	?	-10%	45µM*	?
COc1ccc(OC)c(C2=NS(=O)(=O)N(C)C(C(=O)NCc3cccs3)=C2)c1	-2%	-7%	-30%	2%	?	22µM*
COc1ccc(NC(=O)CN(C)C(=O)Cc2c[nH]c3ccccc23)cc1	-4%[59 µM]	16%	-6%	nt	?	-9%
CCOC(=O)/C(C#N)=C\C1=C(N2CCOCC2)C(=C/c2ccccc2)/CC1	nt	nt	nt	nt	-1%	nt
